A selection: hits, their analogues and other compounds. The true share with any hit is near 7.9%.
KB-3-1 cytotox: KB-3-1 parental cell cytotoxicity | KB-3-1 viability, CellTiter-Glo ATP luminescence, 72 h | Potency, µM (series often up to 46.1 µM), most hits filed as cytotoxic | 1.4% of 400,000 active | AID 1347075; further: on the % scale 0 is the no-effect control and ±100 the full control effect; nearly all actives have a fitted effect of over 60% in size
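KB-3-1 parental drug-naive adenocarcinoma cells in DMEM/10% FBS, incubated 72 h at 37 C with pin-transferred compounds across a concentration series. Viability by CellTiter-Glo luminescence; concentration-response curves fitted after normalization.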
MCF10A rereplic: induces DNA re-replication in MCF 10a normal breast cells | MCF 10A DNA re-replication, Hoechst nuclear intensity, 48 h | Potency, µM (titrated, usually from 46.1 µM), inactives show top-dose activity, positive = re-replication, hits mostly activators | 2.9% of 350,000 active | AID 624296; further: % of control where 0% means no effect; nearly all actives have a fitted effect of over 50% in size
HT1080NT lethal: kills 2HG-producing HT-1080-NT fibrosarcoma cells; HT-1080-NT fibrosarcoma viability, CellTiter-Glo ATP luminescence, 48 h; Potency, µM (top dose mostly 46.1 µM), for inactives: top-dose activity, negative = less viability, actives largely listed as cytotoxic; 1.6% of 360,000 active; AID 686970;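 further: NT is the 2HG producing partner of a matched IDH1 knockdown line; 0% = DMSO-treated cells and -100% = media-only wells without cells; nearly all actives have a fitted effect of over 55% in size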
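Viability by CellTiter-Glo luminescence after 48 h compound exposure at 37C of HT-1080-NT cells (750/well, RPMI, 5% FBS). % activity scaled between DMSO wells and medium-only wells, then curve-fitted and categorized by curve class.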
KB-V1 cytotox: KB-V1 MDR subline cytotoxicity; KB-V1 MDR cells viability, CellTiter-Glo, 72 h; Potency, µM (doses to about 46.1 µM), most hits filed as cytotoxic; 3.4% of 400,000 active; further: on the % scale 0 is the no-effect control and ±100 the full control effect; nearly all actives have a fitted effect of over 60% in size
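Luminescent ATP read-out (CellTiter-Glo, 10 min) measures survival of drug-selected KB-V1 MDR cells after 72 h, 37 degrees C compound exposure. Medium: phenol-red-free DMEM, 10% FBS. Values from fitted concentration-response curves.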
HT1080 IDH1KD tx: HT-1080 IDH1 knockdown cell toxicity (counter line) | HT-1080 IDH1 knockdown viability, ATP luminescence, 48 h | Potency, µM (top dose mostly 46.1 µM), for the others: at the highest dose activity, negative = toxicity, actives largely listed as cytotoxic | 2% of 360,000 active | AID 686971;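 further: 0% = DMSO wells and -100% = cell-free medium wells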
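After a 2 h attachment period, IDH1KD HT-1080 cells took pin-transferred compound for 48 h at 37 °C; ATP-based luminescence after 10 min room-temperature reagent incubation reported viability.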
SW480 rereplic: inducers of DNA re-replication in SW480 colon cancer cells | SW480 DNA re-replication, Hoechst DNA content imaging, 48 h | Potency, µM (series often up to 46.1 µM), for the others: at the top dose re-replication activation, most hits filed as activators | 1.8% of 340,000 active; further: % of control where 0% means no effect; nearly all actives have a fitted effect of over 55% in size
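250 cells/well; 23 nL cpd via pin tool; 48 hr, 37 C, 5% CO2; Hoechst 40 min; imager read of total nuclear intensity, ex 405/em 500-530 nm.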
The depositor's hits bear a star; i = inactive; ? = inconclusive; · = no result shown; [ ] = remark or other dose. The call rests on the fitted dose curve; in most records, active means well fitted curve in the direction sought with a large enough effect; inconclusive means small, poorly fitted or top-dose-only effect, or another doubt; inactive means no such curve, though single readings can be large; an effect the other way counts as inactive or inconclusive. Potency means the concentration at half of the fitted maximal effect.

SMILES	KB-3-1 cytotox	MCF10A rereplic	HT1080NT lethal	KB-V1 cytotox	HT1080 IDH1KD tx	SW480 rereplic
Cc1nc2c3ccccc3nc(NNC(=O)CCC(=O)O)n2n1	i	·	·	i	·	·
Cn1ccc2c(N3c4ccccc4CCc4ccccc43)cc3c(c21)C1CCC3O1 (stereo not given)	i	·	?	?	18.4µM*	·
Cc1ccc(C)c(OCc2cc(C(=O)N3CCOCC3)no2)c1	i	18.4µM*	2.6%	i	2.4%	27.8%
CCOC(=O)N1CCN(C(=O)C[C@@H]2C[C@@]3(C(=O)OCC)CCC=C3N(Cc3ccc(Cl)cc3Cl)C2=O)CC1	i	·	-17.2%	10.3µM*	?	·
OCCNc1c2ccccc2nc2ccccc12	?	-10.8%	23.1µM*	?	23.1µM*	-3.9%
O=C(Nc1ccc(Cl)c(C(F)(F)F)c1)c1ccncc1	i	0.0%	-8.5%	?	-15.5%	-1.0%
COc1cccc2c1nc(C)c1cc(C)oc12	i	0.4%	-7.0%	i	-0.3%	-2.0%
CC(C)(C)NC(=S)Nc1ccc(Nc2ccccc2)cc1	?	-3.7%	5.62µM*	16.4µM*	6.31µM*	14.0%
CC(C)C(=O)N1CCN(c2nc(-c3ccc(Cl)cc3)cs2)CC1	i	?	-1.7%	i	?	?
Cc1ccc(C)c(N(C)C(=O)c2cn(C)c(=O)c3ccccc23)c1	i	·	·	i	·	·
COc1cccc(Cn2nc3c4cc(F)ccc4n(Cc4ccc(F)cc4)cc-3c2=O)c1	i	?	8.9%	i	1.7%	-121.4%
CC(C)=CCC[C@H](C)C[C@@H]1Cc2[nH][nH]c(=O)c2[C@H](c2ccc(F)cc2)O1	i	·	-13.9%	i	-3.1%	·
Cc1ccc(-c2cnc3ccccc3n2)cc1C	i	18.4µM*	0.7%	i	-4.1%	-7.9%
Cc1cccc(-c2ncc(CN3CCN(C4CCCC4)C(CCO)C3)cn2)c1 (stereo not given)	i	13.9%	-22.5%	?	-19.1%	?
CC1(C(=O)Nc2ccc3ccccc3c2)CCC(=O)N1C1CCN(Cc2ccccc2)CC1 (stereo not given)	i	·	?	i	?	·
O=C(CSc1nnc(-c2ccc3c(c2)OCO3)n1-c1ccccc1)c1ccccc1	i	-3.3%	14.7%	8.2µM*	23.5%	-1.6%
COc1ccc2[nH]c(=O)c(CN(C(=O)NC3CCCCC3)C3CCCC3)cc2c1	i	?	-0.6%	14.6µM*	-7.0%	-5.5%
CCOC(=O)c1ccccc1NC(=O)CSc1nc2ccccc2c(=O)n1CCCN1CCOCC1	i	13µM*	-12.6%	i	-9.6%	?
CC1(C)N=C(N)N=C(N)N1c1ccc(OCC(=O)N2CCOCC2)cc1	?	·	23.1µM*	i	6.51µM*	·
C=CCc1ccc(OCCOc2cccc3ccc(C)nc23)c(OC)c1	?	11.6µM*	?	?	?	?
COc1ccc(-n2c(C)cc(C(=O)Cn3nc(C(=O)O)c4ccccc4c3=O)c2C)cc1	i	12.5%	-10.0%	14.6µM*	-16.4%	10.5%
CO/N=C(/CNC(=O)c1ccccc1Cl)c1ccc(Cl)cc1	i	-1.5%	0.0%	23.1µM*	-13.7%	-73.0%
Nc1cccc2[nH]c(=O)c3ccccc3c12	?	4.4%	-6.4%	i	-20.3%	15.1%
Cc1ccc(C)c(Nc2nc3nonc3nc2Nc2cccc(C)c2C)c1	20.6µM*	·	·	?	·	·
COC1=C(Br)C(=O)c2ncccc2C1=O	?	5.17µM*	-21.6%	?	8.2µM*	2.91µM*
SMILES	KB-3-1 cytotox	MCF10A rereplic	HT1080NT lethal	KB-V1 cytotox	HT1080 IDH1KD tx	SW480 rereplic
COc1ncnc2c1ncn2CCCN1CCN(c2ccccn2)CC1	i	·	1.4%	?	-0.5%	·
O=C(COc1ccccc1)Nc1ccc(OCc2cc(=O)n3ccsc3n2)cc1	i	·	·	i	·	·
COc1cc(C(=O)Nc2ccc(Br)cc2C(=O)c2cc(OC)c(OC)c(OC)c2)cc(OC)c1OC	?	20.6µM*	?	?	?	16.4µM*
CCOc1cc2nc(-c3ccc(OC)c(OC)c3)nc(NCCCN3CCOCC3)c2cc1OC	i	11.6µM*	?	?	?	?
CC(C)(C)n1ncc2c(=O)n(CC(=O)NCc3ccccc3)cnc21	7.31µM*	14.6µM*	16.4µM*	?	16.4µM*	20.6µM*
COc1ccc(NC(=O)Cn2cc(S(=O)(=O)c3ccccc3)c(=O)c3cc(C)ccc32)cc1Cl	i	·	·	?	·	·
CCN1CCN(CC(=O)Nc2sc3c(c2C#N)CCC(C)C3)CC1 (stereo not given)	?	?	18.4µM*	?	?	?
CN(C)c1ccc(CNc2nc(-c3ccco3)nn2S(=O)(=O)c2ccc3ccccc3c2)cc1	i	·	·	i	·	·
CCN(c1ccccc1)S(=O)(=O)c1ccc(NC(=O)c2cc(=O)c3cc(C)ccc3o2)cc1	i	·	·	i	·	·
CCOC(=O)c1ccc(N2C(=O)c3n[nH]c(-c4cccs4)c3C2c2ccc(OC)cc2OC)cc1 (stereo not given)	?	·	·	25.9µM*	·	·
CC(C)(C)/C(O)=C(/C#N)c1nc2ccccc2[nH]1	i	?	-18.6%	?	-18.3%	15.0%
Cc1ccc(OCc2nnc(SCC(=O)Nc3cccc4ccccc34)n2-c2ccccc2)cc1	i	18.4µM*	-21.9%	?	-18.8%	9.5%
Cc1ccnc(NC(=O)N2CCN(c3cccc(C(F)(F)F)c3)CC2)c1	i	·	·	?	·	·
CCOC(=O)n1c(=O)n(Cc2ccccc2)c2ccccc21	i	3.6%	-1.0%	?	-8.9%	-2.9%
Cc1cccc(Cn2cccc2CNS(=O)(=O)c2ccccc2F)c1	i	·	·	i	·	·
COc1cc2c(cc1OC)C(C)N(C(=O)c1cccs1)CC2 (stereo not given)	i	16.6%	-10.8%	?	-13.5%	13.3%
Cc1nc(NC(=O)/C=C/c2ccccc2)sc1C(=O)Nc1ccccc1Cl	i	3.7%	0.6%	i	-12.8%	16.4%
S=C(Nc1ccc(Cl)cc1)NC1CCCCC1	i	-1.8%	-28.6%	i	?	-46.0%

Assay outcomes as filed in PubChem.
